Experiment [1] deals with T1, Inhibitor of nuclear factor kappa-B kinase subunit epsilon (Homo sapiens) (UniProt Q14164).
T1 sequence (whole entry): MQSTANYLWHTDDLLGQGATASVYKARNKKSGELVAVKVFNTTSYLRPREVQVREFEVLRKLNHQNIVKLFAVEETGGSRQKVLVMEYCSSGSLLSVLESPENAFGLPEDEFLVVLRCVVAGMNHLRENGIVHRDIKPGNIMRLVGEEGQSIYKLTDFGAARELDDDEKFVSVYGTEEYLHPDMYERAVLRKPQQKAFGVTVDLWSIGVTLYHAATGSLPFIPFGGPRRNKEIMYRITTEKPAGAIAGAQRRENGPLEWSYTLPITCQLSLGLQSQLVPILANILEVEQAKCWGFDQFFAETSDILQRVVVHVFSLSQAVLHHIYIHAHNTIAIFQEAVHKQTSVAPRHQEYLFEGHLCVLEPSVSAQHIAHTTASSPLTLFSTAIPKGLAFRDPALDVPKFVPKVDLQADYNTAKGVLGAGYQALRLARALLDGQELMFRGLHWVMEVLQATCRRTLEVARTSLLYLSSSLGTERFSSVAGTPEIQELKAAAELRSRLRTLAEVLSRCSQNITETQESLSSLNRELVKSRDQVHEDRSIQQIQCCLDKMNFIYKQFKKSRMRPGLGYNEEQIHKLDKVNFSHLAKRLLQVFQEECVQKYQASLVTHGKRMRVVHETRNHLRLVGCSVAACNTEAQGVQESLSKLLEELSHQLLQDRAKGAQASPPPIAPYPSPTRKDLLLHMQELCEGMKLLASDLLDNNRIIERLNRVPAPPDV
To be noted: at 1 µM.

Experiment [2] has as its target T2, Serine/threonine-protein kinase Nek1 (Homo sapiens) (UniProt Q96PY6).
T2 sequence (whole entry): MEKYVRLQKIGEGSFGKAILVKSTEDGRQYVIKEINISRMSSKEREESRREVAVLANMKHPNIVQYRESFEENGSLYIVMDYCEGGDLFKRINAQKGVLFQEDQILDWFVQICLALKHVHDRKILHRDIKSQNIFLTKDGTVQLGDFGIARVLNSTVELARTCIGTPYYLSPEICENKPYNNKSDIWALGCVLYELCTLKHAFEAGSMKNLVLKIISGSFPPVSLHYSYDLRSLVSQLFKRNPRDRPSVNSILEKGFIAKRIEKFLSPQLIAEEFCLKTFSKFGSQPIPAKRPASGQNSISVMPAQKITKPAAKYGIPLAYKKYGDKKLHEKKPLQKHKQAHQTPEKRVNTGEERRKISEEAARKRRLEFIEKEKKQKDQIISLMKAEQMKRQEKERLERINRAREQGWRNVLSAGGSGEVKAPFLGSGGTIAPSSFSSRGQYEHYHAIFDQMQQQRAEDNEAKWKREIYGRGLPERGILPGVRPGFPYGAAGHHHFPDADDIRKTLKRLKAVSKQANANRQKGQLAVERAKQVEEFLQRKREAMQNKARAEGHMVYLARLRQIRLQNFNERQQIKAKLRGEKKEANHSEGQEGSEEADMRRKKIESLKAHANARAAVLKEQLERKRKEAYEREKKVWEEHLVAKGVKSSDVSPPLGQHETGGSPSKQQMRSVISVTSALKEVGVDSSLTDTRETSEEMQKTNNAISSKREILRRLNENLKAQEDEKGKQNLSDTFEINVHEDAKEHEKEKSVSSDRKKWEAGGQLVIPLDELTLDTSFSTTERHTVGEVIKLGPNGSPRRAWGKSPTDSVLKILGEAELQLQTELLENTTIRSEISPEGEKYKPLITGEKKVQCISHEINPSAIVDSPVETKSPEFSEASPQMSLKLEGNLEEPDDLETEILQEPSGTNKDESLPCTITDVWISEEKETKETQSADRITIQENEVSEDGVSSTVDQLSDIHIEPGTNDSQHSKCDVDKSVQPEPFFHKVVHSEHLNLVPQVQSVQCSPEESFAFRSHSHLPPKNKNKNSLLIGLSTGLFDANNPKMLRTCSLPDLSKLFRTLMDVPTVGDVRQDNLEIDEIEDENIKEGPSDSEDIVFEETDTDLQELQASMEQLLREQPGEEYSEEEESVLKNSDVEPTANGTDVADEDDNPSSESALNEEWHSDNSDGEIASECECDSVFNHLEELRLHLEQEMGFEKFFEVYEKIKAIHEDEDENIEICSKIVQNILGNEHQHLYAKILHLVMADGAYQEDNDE
Conditions: at 0.1 µM.

Experiment [3] concerns the target T2, Serine/threonine-protein kinase Nek1 (Homo sapiens). Conditions: at 1 µM.
In experiment [4] the target is T3, Serine/threonine-protein kinase Nek2 (Homo sapiens) (UniProt P51955).
T3 sequence (whole entry): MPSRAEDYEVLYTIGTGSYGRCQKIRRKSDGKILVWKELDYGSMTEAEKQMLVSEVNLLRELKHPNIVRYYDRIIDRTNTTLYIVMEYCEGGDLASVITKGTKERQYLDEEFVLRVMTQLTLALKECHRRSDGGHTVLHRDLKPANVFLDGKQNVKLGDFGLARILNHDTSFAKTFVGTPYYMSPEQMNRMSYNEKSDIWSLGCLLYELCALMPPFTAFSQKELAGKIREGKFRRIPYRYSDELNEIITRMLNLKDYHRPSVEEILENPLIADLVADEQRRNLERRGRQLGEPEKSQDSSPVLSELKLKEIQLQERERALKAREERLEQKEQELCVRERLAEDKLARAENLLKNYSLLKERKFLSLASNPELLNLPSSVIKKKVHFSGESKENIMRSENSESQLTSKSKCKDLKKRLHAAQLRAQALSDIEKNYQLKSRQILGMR
Conditions: at 0.1 µM.

Experiment [5] has as its target T3, Serine/threonine-protein kinase Nek2 (Homo sapiens). Conditions: at 1 µM.
Experiment [6] addresses Serine/threonine-protein kinase Nek6 (Homo sapiens) (UniProt Q9HC98). To be noted: at 0.1 µM.
The target is the same in experiment [7]. Conditions: at 1 µM.
Experiment [8] concerns the target Serine/threonine-protein kinase Nek7 (Homo sapiens) (UniProt Q8TDX7). Conditions: at 0.1 µM.
Experiment [9] has the same target. Conditions: at 1 µM.
In experiment [10] the target is T4, Serine/threonine-protein kinase Nek9 (Homo sapiens) (UniProt Q8TD19).
T4 sequence (whole entry): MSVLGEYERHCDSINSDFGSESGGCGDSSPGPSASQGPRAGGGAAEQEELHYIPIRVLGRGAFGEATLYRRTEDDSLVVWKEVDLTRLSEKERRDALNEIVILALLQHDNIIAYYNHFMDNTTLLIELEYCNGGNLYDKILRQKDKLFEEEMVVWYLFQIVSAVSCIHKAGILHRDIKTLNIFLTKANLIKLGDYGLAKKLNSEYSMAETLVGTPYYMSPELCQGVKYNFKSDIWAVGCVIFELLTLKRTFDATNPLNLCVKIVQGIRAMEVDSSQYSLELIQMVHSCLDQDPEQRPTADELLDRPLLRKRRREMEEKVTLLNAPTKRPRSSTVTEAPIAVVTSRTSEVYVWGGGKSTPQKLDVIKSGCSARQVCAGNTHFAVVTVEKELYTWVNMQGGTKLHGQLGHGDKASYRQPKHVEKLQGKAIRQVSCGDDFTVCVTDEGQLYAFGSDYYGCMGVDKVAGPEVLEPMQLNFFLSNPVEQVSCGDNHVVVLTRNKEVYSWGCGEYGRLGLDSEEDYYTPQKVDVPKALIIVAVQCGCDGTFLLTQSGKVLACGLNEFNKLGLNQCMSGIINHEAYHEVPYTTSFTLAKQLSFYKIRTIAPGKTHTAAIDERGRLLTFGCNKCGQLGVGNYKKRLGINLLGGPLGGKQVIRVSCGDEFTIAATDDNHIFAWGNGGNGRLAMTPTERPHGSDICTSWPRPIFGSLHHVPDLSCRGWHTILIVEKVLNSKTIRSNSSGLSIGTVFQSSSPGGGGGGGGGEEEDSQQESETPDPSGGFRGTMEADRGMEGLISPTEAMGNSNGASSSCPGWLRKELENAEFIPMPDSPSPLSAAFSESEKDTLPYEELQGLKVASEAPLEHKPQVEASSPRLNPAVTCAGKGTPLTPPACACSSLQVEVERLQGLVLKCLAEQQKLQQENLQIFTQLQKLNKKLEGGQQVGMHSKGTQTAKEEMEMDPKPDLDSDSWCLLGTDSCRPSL
To be noted: at 0.1 µM.

Experiment [11] has as its target T4, Serine/threonine-protein kinase Nek9 (Homo sapiens). Conditions: at 1 µM.
Experiment [12] has as its target Serine/threonine-protein kinase PLK1 (Homo sapiens) (UniProt P53350). To be noted: at 0.1 µM.
For experiment [13] the target is unchanged. To be noted: at 1 µM.
The target in experiment [14] is T5, Dual specificity protein kinase TTK (Homo sapiens) (UniProt P33981).
T5 sequence (whole entry): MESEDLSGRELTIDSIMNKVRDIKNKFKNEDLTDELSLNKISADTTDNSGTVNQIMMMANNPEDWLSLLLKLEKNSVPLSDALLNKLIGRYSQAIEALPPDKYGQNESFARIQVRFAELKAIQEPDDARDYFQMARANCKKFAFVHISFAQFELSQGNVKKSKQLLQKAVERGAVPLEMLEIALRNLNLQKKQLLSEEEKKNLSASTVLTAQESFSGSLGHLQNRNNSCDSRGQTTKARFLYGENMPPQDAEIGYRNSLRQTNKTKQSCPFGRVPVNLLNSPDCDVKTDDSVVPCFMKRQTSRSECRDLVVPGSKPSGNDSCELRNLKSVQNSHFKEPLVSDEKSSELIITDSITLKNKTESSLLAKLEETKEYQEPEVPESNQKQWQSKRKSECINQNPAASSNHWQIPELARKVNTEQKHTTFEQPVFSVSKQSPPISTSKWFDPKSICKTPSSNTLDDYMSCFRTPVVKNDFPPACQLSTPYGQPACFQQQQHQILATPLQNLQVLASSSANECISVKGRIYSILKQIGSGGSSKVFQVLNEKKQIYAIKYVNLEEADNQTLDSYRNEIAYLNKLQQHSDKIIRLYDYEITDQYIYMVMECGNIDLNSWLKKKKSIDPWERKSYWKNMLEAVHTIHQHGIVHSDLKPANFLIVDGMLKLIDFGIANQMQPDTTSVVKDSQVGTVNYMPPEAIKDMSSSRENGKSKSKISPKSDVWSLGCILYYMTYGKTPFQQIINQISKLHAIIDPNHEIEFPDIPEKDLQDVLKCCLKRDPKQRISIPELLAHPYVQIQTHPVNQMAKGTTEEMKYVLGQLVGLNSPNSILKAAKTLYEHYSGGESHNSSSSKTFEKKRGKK
Conditions: at 0.1 µM.

Experiment [15] has as its system T6, Receptor-type tyrosine-protein kinase FLT3 (Homo sapiens), P36888 [D835Y].
T6 sequence (whole entry): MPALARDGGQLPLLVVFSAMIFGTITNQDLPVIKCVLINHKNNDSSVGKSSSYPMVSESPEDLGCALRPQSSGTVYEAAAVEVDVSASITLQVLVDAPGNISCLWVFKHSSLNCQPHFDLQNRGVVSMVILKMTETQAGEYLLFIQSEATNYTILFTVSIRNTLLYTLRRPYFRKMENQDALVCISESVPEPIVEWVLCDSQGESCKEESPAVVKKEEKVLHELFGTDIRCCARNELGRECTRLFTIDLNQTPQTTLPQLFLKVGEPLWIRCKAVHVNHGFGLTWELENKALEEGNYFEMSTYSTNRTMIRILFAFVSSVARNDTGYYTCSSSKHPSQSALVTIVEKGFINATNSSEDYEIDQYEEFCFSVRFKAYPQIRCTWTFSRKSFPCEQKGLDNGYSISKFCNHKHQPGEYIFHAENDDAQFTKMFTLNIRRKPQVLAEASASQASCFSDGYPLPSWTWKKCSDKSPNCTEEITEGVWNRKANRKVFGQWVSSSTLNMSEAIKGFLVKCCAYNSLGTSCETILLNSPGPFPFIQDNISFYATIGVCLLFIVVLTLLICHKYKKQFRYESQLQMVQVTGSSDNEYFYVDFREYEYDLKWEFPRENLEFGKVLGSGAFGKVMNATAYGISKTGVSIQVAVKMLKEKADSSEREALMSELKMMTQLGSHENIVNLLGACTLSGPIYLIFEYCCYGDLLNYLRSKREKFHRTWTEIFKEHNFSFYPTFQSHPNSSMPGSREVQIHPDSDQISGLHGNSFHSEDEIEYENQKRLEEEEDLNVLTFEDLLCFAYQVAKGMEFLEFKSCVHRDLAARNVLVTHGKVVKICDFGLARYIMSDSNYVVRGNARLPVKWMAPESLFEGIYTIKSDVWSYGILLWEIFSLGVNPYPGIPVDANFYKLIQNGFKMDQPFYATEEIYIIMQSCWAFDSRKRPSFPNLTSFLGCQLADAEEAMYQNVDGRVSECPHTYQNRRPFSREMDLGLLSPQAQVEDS
To be noted: at 1 µM.

The target of experiment [16] is Vascular endothelial growth factor receptor 3 (Homo sapiens) (UniProt P35916). To be noted: at 0.1 µM.
Sequence of Vascular endothelial growth factor receptor 3 (Homo sapiens) (P35916 whole entry): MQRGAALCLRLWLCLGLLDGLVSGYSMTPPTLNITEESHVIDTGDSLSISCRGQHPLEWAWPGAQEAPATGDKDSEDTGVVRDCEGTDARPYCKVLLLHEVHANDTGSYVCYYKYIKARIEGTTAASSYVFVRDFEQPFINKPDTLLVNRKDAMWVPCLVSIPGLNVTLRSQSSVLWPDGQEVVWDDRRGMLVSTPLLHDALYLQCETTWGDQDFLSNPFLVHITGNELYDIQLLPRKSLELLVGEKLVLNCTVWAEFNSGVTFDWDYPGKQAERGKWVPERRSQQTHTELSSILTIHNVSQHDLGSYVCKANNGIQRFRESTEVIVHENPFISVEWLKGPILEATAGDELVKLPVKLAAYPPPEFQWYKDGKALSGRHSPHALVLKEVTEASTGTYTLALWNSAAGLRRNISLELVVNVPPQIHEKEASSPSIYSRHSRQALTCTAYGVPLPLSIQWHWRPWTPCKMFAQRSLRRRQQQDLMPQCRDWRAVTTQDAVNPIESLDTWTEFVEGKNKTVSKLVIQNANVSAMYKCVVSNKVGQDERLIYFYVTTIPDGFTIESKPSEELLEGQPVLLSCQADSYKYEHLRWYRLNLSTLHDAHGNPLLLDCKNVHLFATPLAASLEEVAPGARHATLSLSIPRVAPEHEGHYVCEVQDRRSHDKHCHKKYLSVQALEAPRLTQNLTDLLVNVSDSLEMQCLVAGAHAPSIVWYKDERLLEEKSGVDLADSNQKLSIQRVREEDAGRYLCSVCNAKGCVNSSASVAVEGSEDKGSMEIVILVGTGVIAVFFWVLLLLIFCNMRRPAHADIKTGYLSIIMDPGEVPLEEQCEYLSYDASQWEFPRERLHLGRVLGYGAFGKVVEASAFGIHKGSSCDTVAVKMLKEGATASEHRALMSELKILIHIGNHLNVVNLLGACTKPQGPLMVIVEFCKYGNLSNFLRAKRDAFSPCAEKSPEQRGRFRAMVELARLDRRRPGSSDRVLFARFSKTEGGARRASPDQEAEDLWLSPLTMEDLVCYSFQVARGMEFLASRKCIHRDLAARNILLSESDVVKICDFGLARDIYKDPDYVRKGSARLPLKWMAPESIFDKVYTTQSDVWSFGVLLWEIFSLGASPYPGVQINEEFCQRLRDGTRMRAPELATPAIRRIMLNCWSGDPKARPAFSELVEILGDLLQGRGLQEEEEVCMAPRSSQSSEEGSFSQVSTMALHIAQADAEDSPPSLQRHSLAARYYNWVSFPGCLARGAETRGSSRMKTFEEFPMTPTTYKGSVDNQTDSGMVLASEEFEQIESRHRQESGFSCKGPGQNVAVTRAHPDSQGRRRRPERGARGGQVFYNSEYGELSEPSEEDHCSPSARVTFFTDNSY
The target is the same in experiment [17]. Conditions: at 1 µM.
Experiment [18] addresses Macrophage colony-stimulating factor 1 receptor (Homo sapiens) (UniProt P07333). Conditions: at 0.1 µM.
Experiment [19] has the same target. To be noted: at 1 µM.
The target of experiment [20] is Tyrosine-protein kinase Fyn (Homo sapiens) (UniProt P06241). Conditions: at 0.1 µM.
Sequence of Tyrosine-protein kinase Fyn (Homo sapiens) (P06241 2-537 limits assumed): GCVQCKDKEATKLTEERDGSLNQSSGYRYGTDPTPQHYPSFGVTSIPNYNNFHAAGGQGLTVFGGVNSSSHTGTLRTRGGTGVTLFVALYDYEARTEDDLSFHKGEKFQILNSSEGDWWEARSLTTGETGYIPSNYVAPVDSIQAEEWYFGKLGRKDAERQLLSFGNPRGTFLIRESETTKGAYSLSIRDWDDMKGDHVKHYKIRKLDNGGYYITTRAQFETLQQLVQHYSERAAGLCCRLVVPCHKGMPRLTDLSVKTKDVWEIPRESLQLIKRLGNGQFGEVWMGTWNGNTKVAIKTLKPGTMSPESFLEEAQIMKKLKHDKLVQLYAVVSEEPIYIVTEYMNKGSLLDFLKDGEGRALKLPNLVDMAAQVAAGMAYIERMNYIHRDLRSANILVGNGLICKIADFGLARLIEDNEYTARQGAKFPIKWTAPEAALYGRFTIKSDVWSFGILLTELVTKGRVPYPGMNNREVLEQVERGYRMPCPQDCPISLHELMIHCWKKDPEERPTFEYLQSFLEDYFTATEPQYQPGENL

Sequence of Serine/threonine-protein kinase PLK1 (Homo sapiens) (P53350 whole entry): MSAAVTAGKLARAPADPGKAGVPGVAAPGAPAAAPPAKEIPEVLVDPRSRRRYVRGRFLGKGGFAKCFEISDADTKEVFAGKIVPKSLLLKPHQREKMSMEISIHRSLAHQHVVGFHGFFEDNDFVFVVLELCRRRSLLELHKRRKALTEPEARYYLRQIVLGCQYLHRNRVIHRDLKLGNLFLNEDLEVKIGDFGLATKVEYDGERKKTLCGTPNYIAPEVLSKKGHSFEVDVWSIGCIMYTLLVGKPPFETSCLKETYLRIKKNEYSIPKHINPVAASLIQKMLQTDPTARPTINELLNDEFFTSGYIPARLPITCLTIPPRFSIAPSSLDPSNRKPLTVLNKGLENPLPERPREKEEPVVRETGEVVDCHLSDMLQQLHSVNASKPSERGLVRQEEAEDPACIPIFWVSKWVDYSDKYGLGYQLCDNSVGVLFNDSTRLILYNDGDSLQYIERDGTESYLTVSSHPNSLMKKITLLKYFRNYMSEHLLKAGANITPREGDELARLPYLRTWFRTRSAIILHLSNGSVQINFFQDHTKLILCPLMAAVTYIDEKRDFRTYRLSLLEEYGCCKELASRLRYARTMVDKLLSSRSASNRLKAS
Sequence of Serine/threonine-protein kinase Nek7 (Homo sapiens) (Q8TDX7 whole entry, looked up): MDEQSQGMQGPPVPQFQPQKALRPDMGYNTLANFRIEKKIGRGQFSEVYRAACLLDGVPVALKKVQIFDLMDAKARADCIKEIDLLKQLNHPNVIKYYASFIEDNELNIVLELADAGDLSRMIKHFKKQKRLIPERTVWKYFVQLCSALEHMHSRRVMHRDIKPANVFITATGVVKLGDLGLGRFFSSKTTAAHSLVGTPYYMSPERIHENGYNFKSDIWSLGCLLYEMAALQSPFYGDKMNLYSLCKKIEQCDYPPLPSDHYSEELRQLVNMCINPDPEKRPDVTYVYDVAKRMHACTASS
Sequence of Serine/threonine-protein kinase Nek6 (Homo sapiens) (Q9HC98 whole entry): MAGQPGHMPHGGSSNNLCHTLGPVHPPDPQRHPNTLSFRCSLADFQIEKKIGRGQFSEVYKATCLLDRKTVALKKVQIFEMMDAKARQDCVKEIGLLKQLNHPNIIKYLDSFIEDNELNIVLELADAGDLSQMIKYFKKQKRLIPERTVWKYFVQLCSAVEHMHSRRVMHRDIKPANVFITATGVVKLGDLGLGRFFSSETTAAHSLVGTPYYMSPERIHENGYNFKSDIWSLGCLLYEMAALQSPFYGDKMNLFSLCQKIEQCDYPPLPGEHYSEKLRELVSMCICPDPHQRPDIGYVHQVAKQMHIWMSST
Sequence of Macrophage colony-stimulating factor 1 receptor (Homo sapiens) (P07333 whole entry): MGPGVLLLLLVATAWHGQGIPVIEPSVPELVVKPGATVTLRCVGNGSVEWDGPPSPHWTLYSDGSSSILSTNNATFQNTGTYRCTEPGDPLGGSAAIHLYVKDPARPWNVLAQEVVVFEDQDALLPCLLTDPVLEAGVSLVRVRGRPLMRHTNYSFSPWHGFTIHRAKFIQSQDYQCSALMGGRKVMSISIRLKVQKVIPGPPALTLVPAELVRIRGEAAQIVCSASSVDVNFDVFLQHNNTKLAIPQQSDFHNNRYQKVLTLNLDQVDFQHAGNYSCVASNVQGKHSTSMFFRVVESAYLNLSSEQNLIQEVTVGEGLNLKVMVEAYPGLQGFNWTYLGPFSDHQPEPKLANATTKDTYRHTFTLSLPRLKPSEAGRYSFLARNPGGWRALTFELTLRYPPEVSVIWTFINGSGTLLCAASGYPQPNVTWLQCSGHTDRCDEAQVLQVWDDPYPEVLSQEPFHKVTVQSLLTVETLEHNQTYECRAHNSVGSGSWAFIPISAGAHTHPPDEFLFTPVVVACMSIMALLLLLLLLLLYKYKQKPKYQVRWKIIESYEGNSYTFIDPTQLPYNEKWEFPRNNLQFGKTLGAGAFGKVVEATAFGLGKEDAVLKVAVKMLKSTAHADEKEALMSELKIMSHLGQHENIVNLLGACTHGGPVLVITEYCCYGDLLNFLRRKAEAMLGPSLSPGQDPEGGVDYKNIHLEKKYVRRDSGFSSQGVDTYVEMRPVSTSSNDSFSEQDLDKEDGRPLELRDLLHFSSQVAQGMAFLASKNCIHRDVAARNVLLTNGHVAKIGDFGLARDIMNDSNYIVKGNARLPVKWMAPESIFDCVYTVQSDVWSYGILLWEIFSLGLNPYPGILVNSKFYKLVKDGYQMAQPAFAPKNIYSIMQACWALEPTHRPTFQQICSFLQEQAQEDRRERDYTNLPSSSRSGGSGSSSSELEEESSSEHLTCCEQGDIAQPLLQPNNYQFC

As to `Cc1ccc(NC(=O)CC2CC2)cc1-c1ccc(C(=O)NCC2CC2)cc1`, the inhibition came to 3.27% in [1]; 2.27% in experiment [2]; 3.32% in experiment [3]; 3.73% in experiment [4]; 3.66% in experiment [5]; 2.7% in experiment [6]. The inhibition amounted to 0.33% in [7]; 4.87% in [8]; 4.36% in experiment [9]; 5.37% in experiment [10]; 7.42% in experiment [11]; 3.49% in experiment [12]. For the same compound, the inhibition is 1.97% in [13]; 5.15% in experiment [14]; 0.64% in [15]; 0.87% in [16]; -0.77% in experiment [17]; 2.08% in [18]. Further, the inhibition in experiment [19] was -0.55%; in [20], 1.7%.

Usually inhibition stands for the change of the read-out against control, counted positive when it falls.

Values taken from ChEMBL document CHEMBL1961873, “Compounds: GSK PKIS; Assays: Nanosyn kinase panel” (2012).
